Assay results from paper PMC7862700, “An all-to-all approach to the identification of sequence-specific readers for epigenetic DNA modifications on cytosine”.

How the values were obtained:
Test in all cases: DAPPL (digital affinity profiling via proximity ligation, sequencing); 10 mM Tris-HCl pH 7.5, 50 mM NaCl, 1 mM DTT, 4% glycerol, room temperature, 30 min; GST-TFs on glutathione beads, 16-mer random dsDNA library, 0.1% formaldehyde crosslink after washing; high values mean tight binding
Settings in all cases: protein: recombinant; tags: N-terminal GST; dsDNA, one strand shown
[1] = target: T1, FLI1 (Homo sapiens, UniProt Q01543 1-452)
T1 sequence: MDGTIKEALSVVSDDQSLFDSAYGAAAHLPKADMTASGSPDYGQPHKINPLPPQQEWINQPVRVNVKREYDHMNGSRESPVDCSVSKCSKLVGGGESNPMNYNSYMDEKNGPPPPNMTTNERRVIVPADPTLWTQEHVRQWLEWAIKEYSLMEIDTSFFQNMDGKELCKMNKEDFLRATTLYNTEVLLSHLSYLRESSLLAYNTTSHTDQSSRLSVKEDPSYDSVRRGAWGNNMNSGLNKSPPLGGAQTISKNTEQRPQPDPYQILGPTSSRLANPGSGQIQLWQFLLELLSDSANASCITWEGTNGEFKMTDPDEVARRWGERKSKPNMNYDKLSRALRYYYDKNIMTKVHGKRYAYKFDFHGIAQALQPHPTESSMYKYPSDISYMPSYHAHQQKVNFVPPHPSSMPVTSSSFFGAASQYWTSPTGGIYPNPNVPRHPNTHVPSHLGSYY
In short: (§1)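 After expression in yeast as GST fusions, human transcription factors were bound to glutathione beads, DNA-barcoded and mixed with a tag-only sample. The pools were incubated with 200 nmole of a 16-mer random double-stranded DNA library in Tris/NaCl/DTT/glycerol buffer (30 min, room temperature), washed and crosslinked with 0.1% formaldehyde. Proximity ligation with BsaI/T4 ligase ran for 1 h at 37 °C, before PCR amplification and sequencing on an Illumina NextSeq500. Binding signal is a hexamer's read frequency for a factor divided by its frequency for the tag-only sample.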

[2] = target: T2, ELK1 (Homo sapiens, UniProt P19419 1-428)
T2 sequence: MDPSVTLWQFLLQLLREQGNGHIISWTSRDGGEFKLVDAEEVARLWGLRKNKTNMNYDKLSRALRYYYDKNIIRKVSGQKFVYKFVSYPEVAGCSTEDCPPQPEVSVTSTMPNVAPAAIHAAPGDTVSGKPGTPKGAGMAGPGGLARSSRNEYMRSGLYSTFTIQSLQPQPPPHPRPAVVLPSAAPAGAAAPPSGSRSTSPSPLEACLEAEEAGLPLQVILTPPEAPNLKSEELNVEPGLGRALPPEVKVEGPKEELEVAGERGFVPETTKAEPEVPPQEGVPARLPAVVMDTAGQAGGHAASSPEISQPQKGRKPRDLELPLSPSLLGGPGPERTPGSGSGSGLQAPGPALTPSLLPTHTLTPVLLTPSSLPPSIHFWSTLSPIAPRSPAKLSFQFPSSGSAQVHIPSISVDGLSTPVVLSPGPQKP
In short: as §1

[3] = target: T3, GABPA (Homo sapiens, UniProt Q06546 1-454)
T3 sequence: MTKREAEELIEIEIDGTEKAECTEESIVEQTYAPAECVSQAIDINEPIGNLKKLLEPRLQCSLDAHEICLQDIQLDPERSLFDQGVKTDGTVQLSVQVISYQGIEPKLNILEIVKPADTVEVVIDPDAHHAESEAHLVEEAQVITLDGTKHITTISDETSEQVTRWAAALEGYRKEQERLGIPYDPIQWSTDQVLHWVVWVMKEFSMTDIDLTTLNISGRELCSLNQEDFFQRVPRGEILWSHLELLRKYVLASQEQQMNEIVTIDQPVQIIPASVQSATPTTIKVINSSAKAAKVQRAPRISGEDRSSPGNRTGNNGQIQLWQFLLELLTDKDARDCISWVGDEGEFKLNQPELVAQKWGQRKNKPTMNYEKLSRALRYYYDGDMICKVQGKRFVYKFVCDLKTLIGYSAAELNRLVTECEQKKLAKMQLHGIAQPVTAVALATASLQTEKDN
In short: as §1

[4] = target: T4, ERG (Homo sapiens, UniProt P11308 1-479)
T4 sequence: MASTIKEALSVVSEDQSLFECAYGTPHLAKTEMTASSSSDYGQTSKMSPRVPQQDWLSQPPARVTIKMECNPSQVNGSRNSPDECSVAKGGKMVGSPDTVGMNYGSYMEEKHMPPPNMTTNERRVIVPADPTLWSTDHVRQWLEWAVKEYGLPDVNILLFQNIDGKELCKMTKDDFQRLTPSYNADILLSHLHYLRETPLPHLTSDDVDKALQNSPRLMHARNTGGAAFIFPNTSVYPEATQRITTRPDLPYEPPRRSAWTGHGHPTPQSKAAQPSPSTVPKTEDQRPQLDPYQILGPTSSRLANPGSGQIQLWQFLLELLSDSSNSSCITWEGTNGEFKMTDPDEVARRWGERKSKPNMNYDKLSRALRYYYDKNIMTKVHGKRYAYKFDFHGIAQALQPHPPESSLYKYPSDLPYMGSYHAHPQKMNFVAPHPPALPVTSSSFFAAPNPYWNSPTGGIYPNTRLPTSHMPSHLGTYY
In short: as §1

[5] = target: ELF1 (Homo sapiens, UniProt P32519 1-619)
In short: as §1

[6] = target: T5, EHF (Homo sapiens, UniProt Q9NZC4 1-300)
T5 sequence: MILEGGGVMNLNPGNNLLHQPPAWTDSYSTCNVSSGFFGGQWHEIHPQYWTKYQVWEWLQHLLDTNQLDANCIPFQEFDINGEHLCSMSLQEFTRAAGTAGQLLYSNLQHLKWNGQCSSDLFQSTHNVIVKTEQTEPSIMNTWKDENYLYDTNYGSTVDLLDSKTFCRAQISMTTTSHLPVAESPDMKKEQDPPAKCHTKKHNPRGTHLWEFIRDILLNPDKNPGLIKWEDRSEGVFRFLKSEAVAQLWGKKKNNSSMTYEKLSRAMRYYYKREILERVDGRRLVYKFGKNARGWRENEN
In short: as §1

[7] = target: SPI1 (Homo sapiens, UniProt P17947 1-270)
In short: as §1

[8] = target: SPIB (Homo sapiens, UniProt Q01892 1-262)
In short: as §1

[9] = target: T6, ELK3 (Homo sapiens, UniProt P41970 1-407)
T6 sequence: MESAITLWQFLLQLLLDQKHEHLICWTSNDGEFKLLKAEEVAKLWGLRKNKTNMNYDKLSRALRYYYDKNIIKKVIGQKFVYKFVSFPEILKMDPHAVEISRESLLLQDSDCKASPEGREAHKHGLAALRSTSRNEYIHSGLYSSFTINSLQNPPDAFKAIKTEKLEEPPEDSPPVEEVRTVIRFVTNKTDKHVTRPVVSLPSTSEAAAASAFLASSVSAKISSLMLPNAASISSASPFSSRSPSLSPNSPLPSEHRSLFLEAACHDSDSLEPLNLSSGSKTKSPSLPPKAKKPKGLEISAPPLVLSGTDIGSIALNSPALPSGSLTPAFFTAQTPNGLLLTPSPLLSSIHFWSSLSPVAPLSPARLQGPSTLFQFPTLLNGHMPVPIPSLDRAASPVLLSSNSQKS
In short: as §1

[10] = target: T7, FEV (Homo sapiens, UniProt Q99581 1-238)
T7 sequence: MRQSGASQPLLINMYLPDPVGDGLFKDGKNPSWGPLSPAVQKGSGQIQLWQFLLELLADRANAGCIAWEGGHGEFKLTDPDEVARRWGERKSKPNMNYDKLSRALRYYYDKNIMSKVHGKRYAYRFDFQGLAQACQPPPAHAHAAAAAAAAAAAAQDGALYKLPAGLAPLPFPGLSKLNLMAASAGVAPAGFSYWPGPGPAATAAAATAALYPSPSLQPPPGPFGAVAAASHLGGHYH
In short: as §1

[11] = target: ETV5 (Homo sapiens, UniProt P41161 1-510)
In short: as §1

[12] = target: T8, SPIC (Homo sapiens, UniProt Q8N5J4 1-248)
T8 sequence: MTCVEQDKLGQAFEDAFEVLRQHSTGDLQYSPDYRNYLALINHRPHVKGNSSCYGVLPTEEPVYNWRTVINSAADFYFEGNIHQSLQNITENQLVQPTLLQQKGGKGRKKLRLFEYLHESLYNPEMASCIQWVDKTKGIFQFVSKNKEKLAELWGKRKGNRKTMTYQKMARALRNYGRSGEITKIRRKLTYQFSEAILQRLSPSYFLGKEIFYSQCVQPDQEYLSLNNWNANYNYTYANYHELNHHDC
In short: as §1

[13] = target: ELF4 (Homo sapiens, UniProt Q99607 1-663)
In short: as §1

[14] = target: ETV1 (Homo sapiens, UniProt P50549 1-477)
In short: as §1

[15] = target: T9, ERF (Homo sapiens, UniProt P50548 1-548)
T9 sequence: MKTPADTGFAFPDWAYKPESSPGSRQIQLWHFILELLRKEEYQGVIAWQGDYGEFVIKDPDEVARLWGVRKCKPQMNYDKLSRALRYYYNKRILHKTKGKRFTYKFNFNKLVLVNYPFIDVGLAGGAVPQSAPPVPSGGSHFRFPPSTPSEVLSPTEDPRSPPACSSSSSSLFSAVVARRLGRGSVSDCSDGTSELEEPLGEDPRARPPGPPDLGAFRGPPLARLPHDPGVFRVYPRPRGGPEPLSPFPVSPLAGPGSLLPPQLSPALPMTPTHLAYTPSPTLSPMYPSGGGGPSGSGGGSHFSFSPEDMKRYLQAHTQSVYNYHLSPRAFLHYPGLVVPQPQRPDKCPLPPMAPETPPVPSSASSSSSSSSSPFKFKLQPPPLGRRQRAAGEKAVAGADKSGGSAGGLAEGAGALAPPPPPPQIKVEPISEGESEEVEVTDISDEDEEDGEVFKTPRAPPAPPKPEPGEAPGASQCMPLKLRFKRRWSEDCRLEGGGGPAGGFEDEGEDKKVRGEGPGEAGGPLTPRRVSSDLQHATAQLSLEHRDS
In short: as §1

[16] = target: T10, ETV3L (Homo sapiens, UniProt Q6ZN32 1-361)
T10 sequence: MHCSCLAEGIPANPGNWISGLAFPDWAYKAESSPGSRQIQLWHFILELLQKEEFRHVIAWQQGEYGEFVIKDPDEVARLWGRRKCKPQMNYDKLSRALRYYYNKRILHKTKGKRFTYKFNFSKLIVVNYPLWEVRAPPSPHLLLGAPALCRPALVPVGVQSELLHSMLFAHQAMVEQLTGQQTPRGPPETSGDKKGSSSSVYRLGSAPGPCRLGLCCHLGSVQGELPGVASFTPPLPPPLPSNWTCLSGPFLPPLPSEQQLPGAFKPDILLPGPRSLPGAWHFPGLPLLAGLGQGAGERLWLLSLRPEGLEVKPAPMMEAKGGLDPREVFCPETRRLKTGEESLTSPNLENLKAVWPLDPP
In short: as §1

[17] = target: T11, ETS2 (Homo sapiens, UniProt P15036 1-469)
T11 sequence: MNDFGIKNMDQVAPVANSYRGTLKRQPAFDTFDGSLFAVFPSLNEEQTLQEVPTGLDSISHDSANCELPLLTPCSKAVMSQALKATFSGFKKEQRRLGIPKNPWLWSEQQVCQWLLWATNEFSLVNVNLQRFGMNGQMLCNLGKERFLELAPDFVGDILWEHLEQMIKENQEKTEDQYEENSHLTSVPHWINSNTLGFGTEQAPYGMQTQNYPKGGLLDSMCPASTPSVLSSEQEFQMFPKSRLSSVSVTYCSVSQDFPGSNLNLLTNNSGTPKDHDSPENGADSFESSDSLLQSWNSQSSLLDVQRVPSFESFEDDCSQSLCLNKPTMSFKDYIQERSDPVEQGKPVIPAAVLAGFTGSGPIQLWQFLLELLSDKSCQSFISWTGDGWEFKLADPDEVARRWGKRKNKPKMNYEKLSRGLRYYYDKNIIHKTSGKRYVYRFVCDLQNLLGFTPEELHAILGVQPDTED
In short: as §1

[18] = target: T12, ETV3 (Homo sapiens, UniProt P41162-2 1-143)
T12 sequence: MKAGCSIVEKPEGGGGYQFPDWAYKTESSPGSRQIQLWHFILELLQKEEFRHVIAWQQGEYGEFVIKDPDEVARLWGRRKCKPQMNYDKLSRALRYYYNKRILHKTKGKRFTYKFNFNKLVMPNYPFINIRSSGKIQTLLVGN
In short: as §1

[19] = target: ETV6 (Homo sapiens, UniProt P41212 1-452)
In short: as §1

Chain of ETV1 (P50549 whole entry): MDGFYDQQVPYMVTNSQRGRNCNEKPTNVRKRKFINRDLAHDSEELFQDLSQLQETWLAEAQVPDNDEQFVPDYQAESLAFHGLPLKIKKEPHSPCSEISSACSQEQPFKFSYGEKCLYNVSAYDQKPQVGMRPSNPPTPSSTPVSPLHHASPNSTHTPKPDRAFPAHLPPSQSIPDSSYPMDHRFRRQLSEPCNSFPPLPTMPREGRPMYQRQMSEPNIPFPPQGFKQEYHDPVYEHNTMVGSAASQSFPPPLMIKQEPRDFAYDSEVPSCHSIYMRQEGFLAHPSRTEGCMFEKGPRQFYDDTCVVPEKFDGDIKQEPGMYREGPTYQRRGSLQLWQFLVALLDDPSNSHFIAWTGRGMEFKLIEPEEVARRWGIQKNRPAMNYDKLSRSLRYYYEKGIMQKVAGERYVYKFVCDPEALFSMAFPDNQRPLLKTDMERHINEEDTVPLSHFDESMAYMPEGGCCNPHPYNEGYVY
Chain of SPIB (Q01892 whole entry): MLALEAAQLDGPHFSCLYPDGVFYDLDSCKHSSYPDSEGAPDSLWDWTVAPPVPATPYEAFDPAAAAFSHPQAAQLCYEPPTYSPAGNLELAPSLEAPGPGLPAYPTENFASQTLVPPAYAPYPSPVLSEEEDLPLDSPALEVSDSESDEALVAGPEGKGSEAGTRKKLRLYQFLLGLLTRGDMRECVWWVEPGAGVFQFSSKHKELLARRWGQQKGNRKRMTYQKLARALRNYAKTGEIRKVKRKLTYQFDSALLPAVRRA
Chain of ELF4 (Q99607 whole entry): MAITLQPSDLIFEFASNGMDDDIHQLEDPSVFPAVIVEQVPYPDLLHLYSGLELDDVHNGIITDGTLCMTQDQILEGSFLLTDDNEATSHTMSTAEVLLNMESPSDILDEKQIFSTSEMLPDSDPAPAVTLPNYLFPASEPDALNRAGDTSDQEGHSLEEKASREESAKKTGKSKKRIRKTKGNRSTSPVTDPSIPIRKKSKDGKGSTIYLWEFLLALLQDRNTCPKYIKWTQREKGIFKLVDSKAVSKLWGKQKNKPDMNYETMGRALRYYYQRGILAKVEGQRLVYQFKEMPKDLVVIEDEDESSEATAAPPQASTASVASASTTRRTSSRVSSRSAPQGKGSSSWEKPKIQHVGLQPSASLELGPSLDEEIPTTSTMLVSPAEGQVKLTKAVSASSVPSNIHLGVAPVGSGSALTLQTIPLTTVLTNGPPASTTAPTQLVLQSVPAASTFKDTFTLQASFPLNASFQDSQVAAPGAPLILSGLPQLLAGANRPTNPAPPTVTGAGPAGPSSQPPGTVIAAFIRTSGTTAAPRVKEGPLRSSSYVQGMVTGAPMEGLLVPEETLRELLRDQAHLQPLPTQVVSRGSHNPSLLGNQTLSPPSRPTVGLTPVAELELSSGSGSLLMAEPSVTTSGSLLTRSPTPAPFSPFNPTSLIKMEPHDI
Chain of ETV5 (P41161 whole entry): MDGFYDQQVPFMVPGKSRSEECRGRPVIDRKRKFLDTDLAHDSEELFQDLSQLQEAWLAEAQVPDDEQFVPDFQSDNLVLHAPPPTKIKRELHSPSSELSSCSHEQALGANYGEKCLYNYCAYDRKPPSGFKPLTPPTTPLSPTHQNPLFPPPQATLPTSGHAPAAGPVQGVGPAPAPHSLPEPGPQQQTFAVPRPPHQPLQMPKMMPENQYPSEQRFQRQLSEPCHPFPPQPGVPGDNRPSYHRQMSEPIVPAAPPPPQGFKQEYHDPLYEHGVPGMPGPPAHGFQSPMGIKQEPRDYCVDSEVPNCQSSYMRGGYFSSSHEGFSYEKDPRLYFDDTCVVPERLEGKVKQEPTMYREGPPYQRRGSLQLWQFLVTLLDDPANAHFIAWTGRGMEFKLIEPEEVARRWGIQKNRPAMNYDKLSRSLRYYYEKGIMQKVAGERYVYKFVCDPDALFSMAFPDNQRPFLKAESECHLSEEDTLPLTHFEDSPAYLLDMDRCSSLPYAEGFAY
Chain of ETV6 (P41212 whole entry): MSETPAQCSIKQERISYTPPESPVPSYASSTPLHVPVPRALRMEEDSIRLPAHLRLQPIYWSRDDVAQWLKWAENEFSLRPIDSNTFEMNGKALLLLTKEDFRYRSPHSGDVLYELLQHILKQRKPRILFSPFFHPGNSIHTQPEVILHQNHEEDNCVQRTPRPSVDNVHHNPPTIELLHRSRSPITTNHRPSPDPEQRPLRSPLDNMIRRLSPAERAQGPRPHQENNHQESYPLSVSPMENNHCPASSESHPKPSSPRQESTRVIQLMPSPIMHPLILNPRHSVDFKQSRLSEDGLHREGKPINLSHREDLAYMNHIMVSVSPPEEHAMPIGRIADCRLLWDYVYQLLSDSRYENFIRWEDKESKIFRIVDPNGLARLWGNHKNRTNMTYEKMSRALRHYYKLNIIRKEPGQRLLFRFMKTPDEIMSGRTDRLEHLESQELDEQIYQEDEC
Chain of ELF1 (P32519 whole entry): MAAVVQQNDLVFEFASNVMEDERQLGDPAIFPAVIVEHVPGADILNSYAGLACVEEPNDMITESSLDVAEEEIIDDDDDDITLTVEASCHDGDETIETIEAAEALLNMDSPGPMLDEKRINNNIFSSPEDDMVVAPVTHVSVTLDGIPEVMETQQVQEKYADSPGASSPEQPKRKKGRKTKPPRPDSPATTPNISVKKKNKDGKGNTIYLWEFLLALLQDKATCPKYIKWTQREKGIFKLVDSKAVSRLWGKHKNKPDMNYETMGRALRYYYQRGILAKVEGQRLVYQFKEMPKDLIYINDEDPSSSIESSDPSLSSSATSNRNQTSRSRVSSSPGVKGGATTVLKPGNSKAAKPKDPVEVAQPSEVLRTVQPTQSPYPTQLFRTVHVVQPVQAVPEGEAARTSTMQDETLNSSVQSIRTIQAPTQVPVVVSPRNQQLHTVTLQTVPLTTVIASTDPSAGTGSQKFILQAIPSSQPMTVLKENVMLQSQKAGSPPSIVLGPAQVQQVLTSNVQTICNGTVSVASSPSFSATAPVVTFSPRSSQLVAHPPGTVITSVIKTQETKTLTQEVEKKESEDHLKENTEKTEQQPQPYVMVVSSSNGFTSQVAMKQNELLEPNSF

## ACATGG
[1]
  binding signal: 1.17 fold enrichment (6-mer frequency, TF over GST control)
[2]
  binding signal: 1.13 fold enrichment (6-mer frequency, TF over GST control)
[3]
  binding signal: 1.15 fold enrichment (6-mer frequency, TF over GST control)
[4]
  binding signal: 1.16 fold enrichment (6-mer frequency, TF over GST control)
[5]
  binding signal: 1.15 fold enrichment (6-mer frequency, TF over GST control)
[6]
  binding signal: 1.1 fold enrichment (6-mer frequency, TF over GST control)
[7]
  binding signal: 1.14 fold enrichment (6-mer frequency, TF over GST control)
[8]
  binding signal: 1.04 fold enrichment (6-mer frequency, TF over GST control)
[9]
  binding signal: 1.09 fold enrichment (6-mer frequency, TF over GST control)
[10]
  binding signal: 1.04 fold enrichment (6-mer frequency, TF over GST control)
[11]
  binding signal: 1.1 fold enrichment (6-mer frequency, TF over GST control)
[12]
  binding signal: 1.18 fold enrichment (6-mer frequency, TF over GST control)
[13]
  binding signal: 1.21 fold enrichment (6-mer frequency, TF over GST control)
[14]
  binding signal: 1.14 fold enrichment (6-mer frequency, TF over GST control)
[15]
  binding signal: 1.14 fold enrichment (6-mer frequency, TF over GST control)
[16]
  binding signal: 1.19 fold enrichment (6-mer frequency, TF over GST control)
[17]
  binding signal: 1.14 fold enrichment (6-mer frequency, TF over GST control)
[18]
  binding signal: 1.13 fold enrichment (6-mer frequency, TF over GST control)
[19]
  binding signal: 1.14 fold enrichment (6-mer frequency, TF over GST control)
